Several values for one entry are separate records, joined by “and”; a condition that tells them apart may be missing. Equal entries are not always repeated. Inconclusive results are not listed. Entries that show only a call come without a potency. Activity calls are given as the source filed them. Unless noted, calls follow the shape of the dose curve; as a rule, active = well fitted curve in the direction sought with a large enough effect in the repeat runs; inconclusive = weak or mixed curves; inactive = no such curve, though single readings can be large; an effect the other way counts as inactive or inconclusive.
Columns and labels:
[1] = qHTS assay for small molecule agonists of the p53 signaling pathway (AID 651631; calls by dose curve; also: nearly all actives have a fitted effect of over 15% in size; also: potency is read from the fitted curve at half-maximal effect)
In short: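 Beta-lactamase reporter activity under p53 response elements was quantified in HCT-116 cells by FRET fluorescence, following 16 h incubation with test compounds at 37 °C and 2 h substrate development at room temperature.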

[2] = qHTS assay for small molecules that induce genotoxicity in human embryonic kidney cells expressing luciferase-tagged ATAD5 (AID 651632); also: nearly all actives have a fitted effect of over 15% in size; also: potency is read from the fitted curve at half-maximal effect
In short: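 HEK293T cells carrying a luciferase reporter tagged to ATAD5 were exposed to compound or DMSO vehicle for 16 hr at 37C, 5% CO2. Amplite was added, and after 30 min at room temperature luciferase activity was read as a marker of ATAD5 induction.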

[3] = qHTS assay for small molecule agonists of the p53 signaling pathway - cell viability (AID 651633; calls by dose curve; also: nearly all actives have a fitted effect of over 30% in size; also: potency is read from the fitted curve at half-maximal effect)
In short: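 p53RE-bla cells were treated with compound for 16 hours at 37 C. Cytotoxicity was then measured as CellTiter-Glo luminescence after 30 min at room temperature.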

[4] = qHTS assay for small molecules that induce genotoxicity in human embryonic kidney cells expressing luciferase-tagged ATAD5 - cell viability (AID 651634; calls by dose curve; also: nearly all actives have a fitted effect of over 25% in size; also: potency is read from the fitted curve at half-maximal effect)
In short: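 HEK293T cells expressing luciferase-tagged ATAD5 were exposed to compound or DMSO for 15.5 hr at 37C, 5% CO2. Viability was then read as live-cell protease activity by CellTiter-Fluor fluorescence after 30 min at 37C.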

[5] = qHTS assay for small molecule disruptors of the mitochondrial membrane potential - cell viability (AID 720634; calls by dose curve; also: nearly all actives have a fitted effect of over 20% in size; also: potency is read from the fitted curve at half-maximal effect)
In short: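 HepG2 cells seeded overnight at 37 C, then exposed to compound or DMSO for 1 hr at 37 C, 5% CO2. m-MPI dye added, then CellTiter-Glo for 30 min at room temperature; viability read as ATP luminescence.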

[6] = qHTS assay for small molecule disruptors of the mitochondrial membrane potential (AID 720635); also: potency is read from the fitted curve at half-maximal effect
In short: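 HepG2 cells exposed to compound 1 hr at 37C, then Mito-MPS dye 30 min. Ratio read of aggregate (540/590 nm) versus monomer (490/535 nm) fluorescence.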

[7] = qHTS assay to test for compound auto fluorescence at 590 nm (red) in HepG2 cells (AID 720674)
In short: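 HepG2 cells, 2,000 per well in MEM with 10% FBS, attached overnight at 37 C, then got 23 nL compound or DMSO. After 1 hr at 37 C, 5% CO2, red fluorescence was read at 540/590 nm against Rose Bengal sodium as reference.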

[8] = qHTS assay to test for compound auto fluorescence at 535 nm (green) in HepG2 cells (AID 720675)
[9] = qHTS assay to test for compound auto fluorescence at 460 nm (blue) in HEK293 cells (AID 720678); also: potency is read from the fitted curve at half-maximal effect
In short: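 HEK293, 2,000 cells/well, 10% dialyzed FBS; attach 4-5 hr 37C; pin compound or DMSO; o/n 37C/5% CO2; fluorescence 405/460 nm; triamterene-equivalent units.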

[10] = qHTS assay to test for compound auto fluorescence at 590 nm (red) in HEK293 cells (AID 720679)
In short: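 Intensity at 540nm excitation and 590nm emission is reported as Rose Bengal sodium-equivalent autofluorescence. Measurements followed overnight exposure (37C, 5% CO2) of HEK293 cells, 2,000 per well, to 23 nL compound.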
Tags tell the direction and shape of the fitted curve or compound fluorescence and quenching.

Row | SMILES | Potency [1] | Potency [2] | Potency [3] | Potency [4] | Potency [5] | Potency [6] | Potency [7] | Potency [8] | Potency [9] | Potency [10]
1 | CS(=O)(=O)OCCCCOS(C)(=O)=O | inactive | inactive | inactive | inactive | inactive | inactive | inactive | inactive | inactive | inactive
2 | Cc1ncc([N+](=O)[O-])n1C | inactive | inactive | inactive | inactive | inactive | inactive | inactive | inactive | inactive | inactive
3 | CC12CCC(CC1)C(C)(C)O2 | inactive | inactive | inactive | inactive | inactive | inactive | inactive | inactive | inactive | inactive
4 | NC(=O)c1cccnc1 | inactive | inactive | inactive | inactive | inactive | inactive | inactive | inactive | inactive | inactive
5 | O=C(O)c1ccccc1 | inactive | inactive | inactive | inactive | inactive | inactive | inactive | inactive | inactive | inactive
6 | CN(C)C(=O)Nc1ccc(Cl)c(Cl)c1 | inactive | inactive | inactive | inactive | inactive | 29.8 µM (active) | inactive | inactive | inactive | inactive
7 | CC1(C)O[C@@H]2C[C@H]3[C@@H]4CCC5=CC(=O)C=C[C@]5(C)[C@@]4(F)[C@@H](O)C[C@]3(C)[C@]2(C(=O)CO)O1 | inactive | inactive | inactive | inactive | inactive | inactive | inactive | inactive | inactive | inactive
8 | Cc1ncc([N+](=O)[O-])n1CCO | inactive | inactive | inactive | inactive | inactive | inactive | inactive | inactive | inactive | inactive
9 | CCCc1cc(=O)[nH]c(=S)[nH]1 | inactive | inactive | inactive | inactive | inactive | inactive | inactive | inactive | inactive | inactive
10 | CCc1nc(N)nc(N)c1-c1ccc(Cl)cc1 | 8.41 µM (active) | inactive | 10.6 µM (active) and 12.4 µM (active) | inactive | inactive | inactive | inactive | inactive | inactive | inactive
11 | NC(CO)(CO)CO | inactive | inactive | inactive | inactive | inactive | inactive | inactive | inactive | inactive | inactive
12 | OC[C@H]1O[C@H](O[C@]2(CCl)O[C@H](CCl)[C@@H](O)[C@@H]2O)[C@H](O)[C@@H](O)[C@H]1Cl | inactive | inactive | inactive | inactive | inactive | inactive | inactive | inactive | inactive | inactive
13 | O=C1c2c(O)cccc2Cc2cccc(O)c21 | inactive | inactive | inactive | inactive | inactive |  | inactive | inactive | inactive | inactive
14 | CN(N=O)C(=O)N[C@@H]1[C@@H](O)[C@H](O)[C@@H](CO)O[C@@H]1O | inactive | inactive | inactive | inactive | inactive | inactive | inactive | inactive | inactive | inactive
15 | CCCCC1(COC(=O)CCC(=O)O)C(=O)N(c2ccccc2)N(c2ccccc2)C1=O | inactive | inactive | inactive | inactive | inactive | inactive | inactive | inactive | inactive | inactive
16 | COc1ccc2c(c1)c(CC(=O)O)c(C)n2C(=O)c1ccc(Cl)cc1 | inactive | inactive | inactive | inactive | inactive |  | inactive | inactive | inactive | inactive
17 | O=C(O)CC(O)C(=O)O (configuration not stated) | inactive | inactive | inactive | inactive | inactive | inactive | inactive | inactive | inactive | inactive
18 | O=c1[nH]cc(F)c(=O)[nH]1 | 4.22 µM (active) and 3.57 µM (active) and 1.57 µM (active) | 7.5 µM (active) and 10.1 µM (active) | 1.06 µM (active) and 991 nM (active) | inactive | inactive | inactive | inactive | inactive | inactive | inactive
19 | COc1ccc(C(Cl)=C(c2ccc(OC)cc2)c2ccc(OC)cc2)cc1 | inactive | inactive | inactive | inactive | inactive | 13.6 µM (active) and 21.7 µM (active) | inactive | inactive | inactive | inactive
20 | NS(=O)(=O)c1cc2c(cc1Cl)NCNS2(=O)=O | inactive | inactive | inactive | inactive | inactive | inactive | inactive | inactive | inactive | inactive
21 | CCCCCCCC(=O)OCC(COC(=O)CCCCCCC)OC(=O)CCCCCCC | inactive | inactive | inactive | inactive | inactive | inactive | inactive | inactive | inactive | inactive

Row | SMILES | Potency [1] | Potency [2] | Potency [3] | Potency [4] | Potency [5] | Potency [6] | Potency [7] | Potency [8] | Potency [9] | Potency [10]
22 | Cc1cc(=O)oc2cc(O)ccc12 | 61.1 µM (active) and 48.6 µM (active) | inactive | inactive | inactive | inactive | inactive | inactive | inactive | 11.2 µM [fluorescent] (active) and 39.8 µM [fluorescent] (active) and 35.5 µM [fluorescent] (active) | inactive
23 | CC(=O)C(=O)O | inactive | inactive | inactive | inactive | inactive | inactive | inactive | inactive | inactive | inactive
24 | CCOC(N)=O | inactive | inactive | inactive | inactive | inactive | inactive | inactive | inactive | inactive | inactive
25 | Cc1c(C(=O)O)c(O)cc2c1C(=O)c1c(O)c([C@@H]3O[C@H](CO)[C@@H](O)[C@H](O)[C@H]3O)c(O)c(O)c1C2=O | inactive | inactive | inactive | 11.9 µM (active) and 37.6 µM (active) and 54.5 µM (active) | inactive | inactive | inactive | inactive | inactive | inactive
26 | CCOc1ccc(NC(C)=O)cc1 | inactive | inactive | inactive | inactive | inactive | inactive | inactive | inactive | inactive | inactive
27 | NS(=O)(=O)O | inactive | inactive | inactive | inactive | inactive | inactive | inactive | inactive | inactive | inactive
28 | CCCCNC(=O)NS(=O)(=O)c1ccc(C)cc1 | inactive | inactive | inactive | inactive | inactive | inactive | inactive | inactive | inactive | inactive
29 | Cc1cn([C@H]2C=C[C@@H](CO)O2)c(=O)[nH]c1=O |  | inactive | inactive | inactive | inactive | inactive | inactive | inactive | inactive | inactive
30 | CC(C)C(=O)Nc1ccc([N+](=O)[O-])c(C(F)(F)F)c1 |  | inactive | inactive | inactive | 12.5 µM (active) and 27.3 µM (active) | 13.3 µM (active) and 6.29 µM (active) and 9.69 µM (active) | inactive | inactive | inactive | inactive
31 | Nc1ccc(O)c([N+](=O)[O-])c1 |  | inactive | inactive | 53.9 µM (active) | inactive | 3.03 µM (active) | inactive | inactive | inactive | inactive
32 | C[C@](N)(Cc1ccc(O)c(O)c1)C(=O)O | inactive | inactive | inactive | inactive | inactive |  | inactive | inactive | inactive | inactive
33 | CCCCCCCCCCCCCCCC[N+](C)(C)Cc1ccccc1 |  | inactive | 11.9 µM (active) and 35.5 µM (active) and 39.3 µM (active) | 29.8 µM (active) and 79.4 µM (active) | 26.6 µM (active) | 4.22 µM (active) and 10 µM (active) and 13.9 µM (active) | inactive | inactive | inactive | inactive
34 | Nc1ccc([N+](=O)[O-])cc1O |  | inactive | inactive | 54.5 µM (active) | inactive | 17.2 µM (active) | inactive | inactive | inactive | inactive
35 | NC1CCCCC1 |  | inactive | inactive | inactive | inactive | inactive | inactive | inactive | inactive | inactive
36 | Cn1c(=O)c2c(ncn2C)n(C)c1=O | inactive |  | inactive |  | inactive | inactive | inactive | inactive | inactive | inactive
37 | CC1(C)S[C@@H]2[C@H](NC(=O)[C@H](N)c3ccccc3)C(=O)N2[C@H]1C(=O)O | inactive | inactive | inactive | inactive |  |  | inactive | inactive | inactive | inactive
38 | COc1cccc(O)c1O | inactive |  | inactive | 17.9 µM (active) | inactive |  | inactive | inactive | inactive | inactive
39 | C=CCc1ccc(O)c(OC)c1 | inactive | inactive | inactive | inactive | inactive |  | inactive | inactive | inactive | inactive
40 | COc1ccc(OC(F)(F)F)cc1CN[C@H]1CCCN[C@H]1c1ccccc1 | inactive | inactive | inactive | inactive | inactive |  | inactive | inactive | inactive | inactive
41 | Cc1cccc(C)c1 |  | inactive | inactive | inactive | inactive | inactive | inactive | inactive | inactive | inactive
